This is a sample that favours compounds with a hit; in the whole collection about 1.9% have one here.
ERK EGF inh = EGF-driven ERK pathway inhibition | Potency, µM (highest dose often 11.5 µM), most hits filed as inhibitors | 130,000 tested, 0.41% active | HEK293-V1b, EGF-stimulated phospho-ERK AlphaScreen | AID 1454; also: nearly all actives have a fitted effect of over 55% in size
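Phospho-ERK1/2 measured by AlphaScreen (SureFire) after 5 min 25 nM EGF stimulation of V1b-expressing HEK293 cells preincubated 30 min at 37C with titrated compounds; data scaled to DMSO and EGF controls, Hill-fitted AC50.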
IMPase Li cell = IMPase inhibition in cells with lithium potentiation; 210,000 tested, 0.35% active; CHO-M1 cells, IP1 TR-FRET (IP-One), carbachol + lithium; AID 1457; Potency, µM (titrated, usually from 59.4 µM), hits mostly inhibitors;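 also: IP1 builds up when IMPase is blocked and the TR-FRET signal falls; nearly all actives have a fitted effect of over 50% in size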
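Readout is a homogeneous TR-FRET IP1 immunoassay (Ex 320, Em 665 and 620), where raised cytosolic IP1 lowers signal. Cells were CHO-M1 treated 30 min at 37C with test compounds plus a little lithium; AC50 values came from Hill-equation fitting.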
NPSR antagonist = neuropeptide S receptor (human) antagonism, cAMP; Q6W5P4; CHO-NPSR cells, cAMP TR-FRET, antagonist mode; Potency, µM (titrated, usually from 38.3 µM), usual class: inhibitors; 220,000 tested, 1% active; also: nearly all actives have a fitted effect of over 50% in size
Target sequence (Q6W5P4 whole entry, looked up): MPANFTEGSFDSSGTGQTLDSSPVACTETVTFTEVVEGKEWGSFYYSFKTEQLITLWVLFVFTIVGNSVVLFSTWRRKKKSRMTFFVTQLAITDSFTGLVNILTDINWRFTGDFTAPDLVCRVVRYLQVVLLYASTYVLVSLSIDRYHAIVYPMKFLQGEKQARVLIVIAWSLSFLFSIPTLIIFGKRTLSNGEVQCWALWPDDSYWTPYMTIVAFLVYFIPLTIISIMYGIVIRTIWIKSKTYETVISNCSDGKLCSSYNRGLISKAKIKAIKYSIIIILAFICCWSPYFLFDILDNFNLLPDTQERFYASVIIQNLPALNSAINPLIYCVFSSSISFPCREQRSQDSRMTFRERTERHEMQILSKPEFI
HttQ103 aggreg = inhibitors of mutant huntingtin aggregate formation in PC12 cells. PC12 HttQ103-GFP aggregates, Acumen cytometry, 40 h. Potency, µM (doses to about 46.1 µM), actives largely listed as inhibitors. 220,000 tested, 1.1% active. AID 1688; also: nearly all actives have a fitted effect of over 60% in size
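Read-out: GFP aggregate count by laser scanning cytometer (488 nm excitation, 500-530 nm emission, 1–25 µm objects >6 SD above background). Cells: PC12, inducible HTTex1-Q103-GFP, 100 nM tebufenozide; compounds titrated.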
HTT ATP protect = Huntington cell model cytoprotection by ATP luminescence; PC12 HTT-Q103 induced, cytoprotection, ATP luminescence, 40 h; Potency, µM (highest dose often 56.4 µM), usual class: activators; 230,000 tested, 0.14% active; AID 1471; also: nearly all actives have a fitted effect of over 45% in size
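Stable PC12 Q103-GFP cells in serum-supplemented, phenol red-free DMEM; induction by tebufenozide at 100 nM final; compound dose series; cell viability quantified luminescently from ATP.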
ERK pERK EGF = confirmation of ERK pathway inhibitors under EGF stimulation | 60 tested, 60% active | HEK293 EGF-stimulated ERK phosphorylation, AlphaScreen | AID 1725 | shares compounds with ERK EGF inh | Potency, µM (titrated, usually from 57.5 µM), most hits filed as inhibitors
c-Raf inh = ERK pathway inhibitors follow-up: human c-Raf kinase inhibition; activity change, negative = inhibition, % at 76.9 µM; shares compounds with ERK EGF inh; AID 1728; 70 tested, under 10 active; c-Raf kinase inhibition, homogeneous biochemical assay
MEK inh = ERK pathway inhibitors follow-up: human MEK1 kinase inhibition; shares compounds with ERK EGF inh; Potency, µM (highest dose often 76.9 µM), usual class: inhibitors; homogeneous MEK kinase activity assay, ERK pathway; 70 tested, under 10 active; AID 1732
Numbers stand for hits; n = inactive; u = inconclusive; x = not tested or not shown; [ ] = dose if it differs, or a comment. Calls follow the shape of the dose curve; as a rule, active = well fitted curve in the direction sought with a large enough effect; inconclusive = small, poorly fitted or top-dose-only effect, or another doubt; inactive = no such curve, though single readings can be large; an effect the other way counts as inactive or inconclusive.

SMILES	ERK EGF inh	IMPase Li cell	NPSR antagonist	HttQ103 aggreg	HTT ATP protect	ERK pERK EGF	c-Raf inh	MEK inh
O=C1c2ccc(O)c(O)c2C(=O)c2c(O)ccc(O)c21	7.9µM	n	x	x	n	10µM	u	u
N#Cc1cc(-c2ccccc2)cnc1Sc1ccc(Cl)cc1	x	n	n	n	n	x	x	x
COc1cc2ncnc(NCc3cccc(Cl)c3)c2cc1OC	0.45µM	n	n	14µM	n	1.8µM	u	n
CC1(C)OC(c2ccccc2)=C/C(=C/C=C2C(=O)c3ccccc3C2=O)O1	u	n	n	n	n	u	n	n
CCOC(=O)c1cc(-c2ccccc2)sc1NC(=O)c1ccc(OC)c(OC)c1	n	n	n	u	n[10 µM]	x	x	x
O=C1c2cccc3cccc(c23)C(=O)N1Cc1cccnc1	n	x	n	n[9.22 µM]	n[10 µM]	x	x	x
O=c1ccn(C2OC(COP(=O)(O)OC3C(CO)OC(n4ccc(=O)[nH]c4=O)C3O)C(O)C2O)c(=O)[nH]1 (centres undefined)	x	x	x	n	n	x	x	x
CC1(C)CCC[C@@]2(C)C1CC[C@@](C)(O)[C@@H]2CC[C@@](C)(O)C1CO1 (some centres undefined)	n	n	x	x	n	x	x	x
CCOC(=O)C(C(=O)c1ccccc1)[C@H](CCc1ccccc1)NC(=O)OC (some centres undefined)	n	n	x	x	n	x	x	x
CCOc1ccc(/C(O)=C2/C(=O)C(=O)N(c3ncccn3)C2c2ccccc2)cc1 (centres undefined)	x	n	n	n	x	n	n	n
CC(C)(C)C(=O)NC(=S)NNC(=O)c1ccncc1	x	n	n	n[9.22 µM]	n	x	x	x
NC(=S)N/N=C/c1ccc(-c2ccccc2)o1	n	n	n	n	n	x	x	x
C=C[C@@]1(C)CC(=O)[C@@]2(O)[C@@]3(C)[C@@H](O)CCC(C)(C)[C@@H]3[C@H](O)[C@H](OC(C)=O)[C@@]2(C)O1	n	n	x	x	u	n	n	n
CCCCCCCCCCC(CO)CCCCCCCC (centres undefined)	x	x	x	n	n	x	x	x
CC(/C=C/c1ccccc1)=N\Nc1ccccc1[N+](=O)[O-]	7.9µM	n	n	n	n	8.9µM	n	n
CSc1nc(N)c2ncn([C@@H]3O[C@H](COP(=O)(O)OP(=O)(O)OP(=O)(O)O)[C@@H](O)[C@H]3O)c2n1	x	n	x	x	n	x	x	x
Cc1cc(-c2ccccc2)n(-c2cc(N/N=C/c3ccccc3O)ncn2)n1	10µM	n	n	8.9µM	n[10 µM]	u	n	n
CC(C)=CCn1cnc2c1c(=O)n(C)c(=O)n2C	n	n	x	x	n	x	x	x
O=C1c2ccccc2C(=O)c2c1cccc2N1CCCC1	10µM	n	n	n	n[10 µM]	16µM	u	u
CN(C)c1ccc(-c2ccc3ncnc(NCc4ccccc4)c3c2)cc1	8.9µM	n	x	x	n	11µM	u	n
CC1CN2C(CCC(C)C2c2ccc(Br)cc2)C(=O)O1 (centres undefined)	x	x	x	x	n[10 µM]	x	x	x
CS(=O)(=O)Nc1cccc(-c2ccc3ncnc(Nc4ccc(F)cc4)c3c2)c1	1.1µM	n	x	x	n	1.4µM	n	n
CCn1c(=O)c2[nH]c(-c3ccccc3)nc2n(CC)c1=O	n	n	n	x	n[1.9 µM]	x	n	n
COc1ccc(-c2n(CC(=O)OC3CC(C)CCC3C(C)C)c3ccccc3[n+]2C)cc1 (centres undefined)	1.8µM	n	n	n[9.22 µM]	n[10 µM]	n	n	n

Bioassay records deposited in PubChem BioAssay by National Center for Advancing Translational Sciences (NCATS).
